From PubChem
This is a sample that favours compounds with a hit; in the whole collection about 1.2% have one here.
RGS16-Gao HTS: RGS16-Galphao interaction regulator (human) | bead-based flow cytometry RGS16-Galphao binding, fluorescence; actives lie on both sides | binding response (% of control), % at 10 µM | actives 0.38% (n = 220,000) | AID 1441;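 also: Galphao activated by GDP with aluminum fluoride before binding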
Target sequence (O15492 whole entry, looked up): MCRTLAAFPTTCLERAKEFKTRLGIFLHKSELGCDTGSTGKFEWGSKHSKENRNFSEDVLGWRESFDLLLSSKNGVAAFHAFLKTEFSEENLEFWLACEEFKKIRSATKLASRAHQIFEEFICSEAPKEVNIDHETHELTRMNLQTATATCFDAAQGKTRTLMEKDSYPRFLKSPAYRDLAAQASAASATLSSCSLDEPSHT
Target sequence (P09471 whole entry, looked up): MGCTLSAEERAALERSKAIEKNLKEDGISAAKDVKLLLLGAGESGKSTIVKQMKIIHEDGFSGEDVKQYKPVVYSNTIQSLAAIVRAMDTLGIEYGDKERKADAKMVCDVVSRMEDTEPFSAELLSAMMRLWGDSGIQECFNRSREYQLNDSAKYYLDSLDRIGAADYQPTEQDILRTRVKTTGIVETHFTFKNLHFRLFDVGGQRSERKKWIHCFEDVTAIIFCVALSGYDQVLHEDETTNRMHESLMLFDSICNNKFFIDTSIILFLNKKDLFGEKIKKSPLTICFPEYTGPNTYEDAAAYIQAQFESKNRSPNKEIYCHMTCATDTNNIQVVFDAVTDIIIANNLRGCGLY
RGS7-Gao: human RGS7-Galphao interaction regulation; Multiplexed bead flow cytometry, RGS7-Galphao binding; actives lie on both sides; binding response (% of control), % at 10 µM; actives 0.35% (n = 220,000); in the data active = binding response below about 49% or above about 150%; inconclusive = no clear call, values can overlap the other calls; inactive = in between;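 also: fluorescent Galphao held in activated GDP-AlF4 state binding bead-coupled RGS7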
Target sequence (P09471 whole entry, looked up): as above
GSH bead fluor: compound fluoresces at 488/530 nm on GSH beads | GSH beads flow cytometry, compound fluorescence 488/530 nm; stronger effect = higher value | actives 0.25% (n = 190,000) | fluorescence (KMESF) at 10 µM; in the data active = fluorescence above about 89;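 also: glutathione beads carrying GST-tagged Bcl family fusion proteins plus one bare bead set; values are compound well signal with DMSO vehicle wells as background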
Avidin fluor: compound fluoresces at 488/530 nm on avidin beads; compound fluorescence 488/530 nm, flow cytometry; stronger effect = higher value; fluorescence (KMESF) at 10 µM; actives 0.38% (n = 220,000); in the data active = fluorescence above about 47
RGS4-Gao reg: human RGS4-Galphao interaction regulation; P09471; Multiplexed bead flow cytometry, RGS4-Galphao binding; actives lie on both sides; binding response (% of control), % at 10 µM; actives 0.33% (n = 220,000); AID 1415; in the data active = binding response below about 49% or above about 150%; inactive = in between;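 also: fluorescent Galphao activated with aluminum fluoride binding bead-coupled RGS4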
RGS8-Gao: regulators of human RGS8-Galphao interaction | P09471 | multiplexed bead flow cytometry, RGS8-Galphao binding; actives lie on both sides | response (percent of control binding), % at 10 µM | actives 0.34% (n = 220,000); in the data active = response below about 60% or above about 140%; inactive = in between;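 also: Galphao activated as the GDP aluminium fluoride complex binding bead-coupled RGS8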
RGS4-Gao HTS: regulators of human RGS4-Galphao interaction; RGS4–Galpha-o binding response, % at 10 µM; actives 99% (n = 1,600); multiplexed bead flow cytometry, RGS–Galpha-o binding; shares compounds with RGS16-Gao HTS;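 also: fluorescently labeled Galpha-o bound to GDP with aluminium fluoride binding biotinylated RGS beads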
Avidin counter: interferes with biotinylated probe binding to avidin beads. streptavidin beads, fluorescein-biotin binding, flow cytometry. 1,700 tested, under 10 active. shares compounds with RGS16-Gao HTS. AID 1783. inhibition, % at 10 µM;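 active = inhibition above 50%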;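 also: median green fluorescence of gated singlet beads compared with DMSO control wells; 0% = DMSO wells and 100% = complete loss of bead fluorescence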
RGS8-Gao confirm: confirmation of regulators of human RGS8-Galphao interaction; binding response (% of control), % at 10 µM; bead-based flow cytometry RGS8-Galphao binding, fluorescence; actives lie on both sides; actives 3% (n = 1,700); shares compounds with RGS16-Gao HTS; in the data active = binding response below about 72% or above about 130%; inactive = in between;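 also: Galphao activated as GDP AlF4 complex before binding bead RGS8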
RGS7-Gao confirm: confirmation of regulators of human RGS7-Galphao interaction; bead-based flow cytometry RGS7-Galphao binding; actives lie on both sides; actives 7.8% (n = 1,700); response (percent of control binding), % at 10 µM; shares compounds with RGS16-Gao HTS; in the data active = response below about 75% or above about 130%; inactive = in between;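 also: fluorescent Galphao activated with GDP and aluminum fluoride binding bead-coupled RGS7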
RGS16-Gao single: confirmation of regulators of human RGS16-Galphao interaction; shares compounds with RGS16-Gao HTS; bead-based flow cytometry, RGS16-Galphao binding; actives lie on both sides; response (% of control binding), % at 10 µM; actives 4% (n = 1,700); in the data active = response below about 74% or above about 130%; inactive = in between;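 also: Galphao activated as the GDP aluminium fluoride complex binding bead-coupled RGS16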
RGS4-Gao confirm: RGS4-Galphao interaction regulation, single point confirmation | AID 1840 | actives 4% (n = 1,700) | shares compounds with RGS16-Gao HTS | binding response (% of control), % at 10 µM | RGS4-Galphao binding, multiplexed bead flow cytometry; actives lie on both sides; in the data active = binding response below about 74% or above about 130%; inactive = in between
RGS19-Gao conf: RGS19-Galphao interaction regulation, single point confirmation; shares compounds with RGS16-Gao HTS; bead-based flow cytometry RGS19-Galphao binding; actives lie on both sides; response (percent of control binding), % at 10 µM; actives 5% (n = 1,700); AID 1841; in the data active = response below about 50% or above about 160%; inactive = in between;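 also: 100% = no compound control and 0% = blank background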
* marks the source's active call; other numbers are inactive results; ? = inconclusive; / = not tested or not shown; [ ] = another dose, or the depositor's remark. Unless noted, no rule for the calls is given here.

SMILES	RGS16-Gao HTS	RGS7-Gao	GSH bead fluor	Avidin fluor	RGS4-Gao reg	RGS8-Gao	Avidin counter	RGS8-Gao confirm	RGS7-Gao confirm	RGS16-Gao single	RGS4-Gao confirm	RGS19-Gao conf	others
CN(C)CCNc1oc(-c2cccc(Cl)c2)nc1C#N	5.0*	12*	11	5	0.2*	31*	-1	98	98	99	99	105
N#C/C(=C/c1ccc(N2CCCCC2)o1)C(=O)Nc1ccc2ccccc2c1	164	192*[activator]	82	111*	177*[activator]	91	2	103	175*[activator]	138*[activator]	148*[activator]	220*[activator]
CCN=C1SC(CC(=O)NCC)C(=O)N1CC (stereo not drawn)	519	213*[activator]	43	74*	259*[activator]	118	-1	99	104	103	100	106
O=C1CCCC(O)=C1C=NCc1ccccc1	103	96	14	8	100	99	/	/	/	/	/	/
CCN1C(=O)/C(=C/N2CCc3ccccc3C2)SC1=S	/	/	/	/	/	/	2	99	99	99	97	102
C/C(=N\NC(=O)Cn1cc([N+](=O)[O-])cn1)c1ccc(O)cc1	93	?	/	8	93	93	/	/	/	/	/	/
O=S(=O)(c1ccc(-c2ccon2)s1)N1CCN(c2ccccn2)CC1	86	?	/	12	89	88	/	/	/	/	/	/
CC1CCCC(NC(=O)COC(=O)Cc2cn3ccsc3n2)C1C (stereo not drawn)	-64*	-19*	8	/	-58*	3.7*	-1	103	99	107	100	99
CC(=O)Nc1ccc2c(c1)OCCOCCOc1cc(NC(C)=O)ccc1OCCO2	102.2	?	/	9	102.5	100.7	/	/	/	/	/	/
Cc1cccc(NC(=O)CCn2ccnc2C)c1	13*	16*	30	0	22*	14*	-1	102	94	102	98	96
O=C1N(CN2CCC3(CC2)OCCO3)c2ccccc2C12OCCCO2	104	100	9	21	95	99	/	/	/	/	/	/
Cc1nn(-c2ccccc2)c(C)c1NC(=O)c1cccs1	-7.9*	88	10	9	82	80	0	101	103	100	103	101	RGS4-Gao HTS=82*
O=[N+]([O-])c1cccc(-n2nnnc2CNCc2ccccc2)c1	128	?	/	35	149	97	/	/	/	/	/	/
CCC(Sc1nccn1C)C(=O)Nc1ccc(Cl)cn1 (stereo not drawn)	145.8	104.8	18	10	103.7	111.2	/	/	/	/	/	/
O=C(O)CCCN1C(=O)/C(=C/c2ccncc2)SC1=S	137	?	/	40	151*[activator]	104	-1	99	98	99	99	101
COC(=O)c1nc2n(n1)C(c1ccc(OC)c(OC)c1)C(C(=O)OC1CCCCC1)=C(C)N2 (stereo not drawn)	-38*	88	54	2	82	88	1	103	100	97	102	93	RGS4-Gao HTS=82*
CSCCC(NC(=O)c1cccc([N+](=O)[O-])c1)C(=O)O (stereo not drawn)	187*[activator]	113	13	15	106	115	0	100	99	100	98	91	RGS4-Gao HTS=106*
CCCOC(=O)c1c(NC(=O)C2CCCO2)sc(C(=O)OC)c1C (stereo not drawn)	55	114	12	0	102	88	/	/	/	/	/	/
CCOC(=O)C1CCN(C(=S)NC2CC3C=CC2C3)CC1 (stereo not drawn)	98	?	/	5	101	101	/	/	/	/	/	/
Cc1nn(-c2ccccc2)c(C)c1NC(=O)Cc1cccs1	58	55	17	6	56	68	/	/	/	/	/	/
CCCCC(CCC(=O)O)(C(=O)OCC)c1csc(Nc2ccc(C)cc2)n1 (stereo not drawn)	10.0*	-16*	13	0	1.7*	12*	3	94	92	92	91	75
COc1ccc(S(=O)(=O)N(C)C)cc1NC(=O)CSc1nncs1	98	107	17	13	105	99	/	/	/	/	/	/
COc1ccc(OCC(=O)Nc2ccccc2OC(F)F)cc1	99	102	56	8	102	103	/	/	/	/	/	/
COc1ccc(NC(=O)/C(C#N)=C\c2ccc(N3CCOCC3)o2)cc1	102	102	13	15	103	99	/	/	/	/	/	/
COC(=O)Cc1ccc(NC(=O)c2ccccc2Br)cc1	24*	?	16	3	33*	28*	0	99	98	100	98	99
SMILES	RGS16-Gao HTS	RGS7-Gao	GSH bead fluor	Avidin fluor	RGS4-Gao reg	RGS8-Gao	Avidin counter	RGS8-Gao confirm	RGS7-Gao confirm	RGS16-Gao single	RGS4-Gao confirm	RGS19-Gao conf	others
COc1ccc(C[C@H]2CN3C(=NC[C@@H]3C(C)C)N2CCNC(=O)CCC2CCCCC2)cc1	14*	10.0*	21	-1	27*	20*	0	103	136*[activator]	116	126*[activator]	134
CCCCCC(=O)NC(=S)Nc1cccc(-c2nc3ncccc3o2)c1	103.3	?	/	4	101.4	100.1	/	/	/	/	/	/
CCCCN(C)C(=O)Cn1cnc2sc(C)cc2c1=O	114	155*[activator]	21	110*	109	98	/	/	/	/	/	/	RGS4-Gao HTS=109*
O=S(=O)(NCc1ccccn1)c1ccc(Cl)s1	102	101	9	2	101	97	/	/	/	/	/	/
Cc1nn(-c2ccccc2)c(C)c1/C=N\N1CCN(c2ccc(Cl)cc2)CC1	/	/	17	/	/	/	0	99	101	102	102	91
CCSc1ncnc2sc(C)c(C)c12	77	101	6	4	102	99	/	/	/	/	/	/
CCc1cc2c(=O)c(-c3cnn(-c4ccccc4)c3)c(C)oc2cc1OCC(=O)Nc1cccc(C)c1	257*[activator]	109	5	14	109	129	-1	104	94	107	102	134	RGS4-Gao HTS=109*
O=C(NCC1OCCc2ccccc21)c1ccc(NC(=O)c2ccc(Cl)cc2Cl)cc1 (stereo not drawn)	445*[activator]	329*[activator]	17	190*	315*[activator]	143*[activator]	4	98	95	90	94	73
